{"source": "PubChem BioAssay (NCI)", "note": "The panel holds about 83,000 compounds, 20% with a hit somewhere; the sample as a whole holds those more often.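 Testing used 96-well plates and a 48-hour single-concentration exposure. Example: -40 means 40% of the starting cells died.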 Values without a mark were called inactive. Calls of active or inactive are those of the source. Rule for the calls: active = growth percent below 10; inactive = the rest."}
{"system": "HL-60(TB) leukemia", "assay": "NCI-60 one-dose screen, 48 h (100 = growth as untreated, 0 = no growth, -100 = all killed)", "conditions": "10 µM unless noted"}
{"smiles": "COc1ccc(NC(=O)c2ccc(/C=C/C(=O)c3ncc[nH]3)cc2)cc1", "growth": "33.6%"}
{"smiles": "CC1(C)C(N)=Nc2cc(OCCCCN3Cc4ccccc4C3)c(OCC3CC3)cc21", "growth": "99.7%"}
{"smiles": "O=C(Oc1ccccc1Cl)c1ccc(Cl)cc1Cl", "growth": "106%"}
{"smiles": "O=C(O)/C(=C/c1ccc(O)cc1)c1ccccc1", "growth": "96%"}
{"smiles": "Cc1cc(-c2cc(OC(=O)c3ccccc3)ccc2Cl)cc2nnc(Nc3ccc(OCCN4CCCC4)cc3)nc12", "growth": "116%"}
{"smiles": "CCn1cc(C(=O)N/N=C/c2ccc(Br)cc2)c(=O)c2cc(F)c(N3CCNC(C)C3)c(F)c21", "note": "(stereo not given)", "growth": "48.7%"}
{"smiles": "COc1cc(C(=O)/C(C)=C/c2c[nH]c3ccccc23)cc(OC)c1OC", "growth": "-9.27% (active)"}
{"smiles": "CC[C@]1(O)CC2CN(CCc3c([nH]c4ccccc34)C(C(=O)OC)(c3cc4c(cc3OC)N(C=O)[C@H]3[C@@](O)(C(=O)OC)[C@H](OC(C)=O)[C@]5(CC)[C@@H]6C[C@@H]6CN6CC[C@]43[C@@H]65)C2)C1", "note": "(stereo not given in full)", "growth": "0.642% (active)"}
{"smiles": "Cn1c2ccccc2c2c3c(c4c5cc(Br)ccc5n(C)c4c21)C(=O)N(O)C3=O", "growth": "-33.2% (active)"}
{"smiles": "C=C1C(=O)O[C@H]2[C@H]1CC/C(COC(=O)c1ccc(C#N)cc1)=C\\CC[C@@]1(C)O[C@@H]21", "growth": "-33.6% (active)"}
{"smiles": "C/C(=N\\NC(=S)N1CCCC1)c1ccccn1", "growth": "-13.4% (active)"}
{"smiles": "CC(C)[C@H]1COC(=O)N1[C@@H]1C(=O)N([C@@H](CCC(=O)N2CCN(C3CCCC3)CC2)C(=O)N[C@@H]2CCCc3ccccc32)[C@@H]1/C=C/c1cccc(Cl)c1", "growth": "5.13% (active)"}
{"smiles": "COc1ccc(S(=O)(=O)n2cc(C(=O)C(=O)Nc3ccncc3)c3ccccc32)cc1F", "growth": "-46.4% (active)"}
{"smiles": "O=C(Nc1ccc(Cl)c([N+](=O)[O-])c1)Nc1nc2ccccc2s1", "growth": "91.3%"}
{"smiles": "COc1cc(/C=C/C(=O)c2cc(-c3ccc(F)cc3)ccc2O)cc(OC)c1OC", "growth": "39.5%"}
{"smiles": "O=C1Nc2ccc(Cl)cc2/C1=N/N=C(c1ccccc1)c1ccccc1", "growth": "91.4%"}
{"smiles": "C#C[C@]1(O)CC[C@H]2[C@@H]3CC=C4c5nc(Nc6ccccc6[N+](=O)[O-])sc5CC[C@]4(C)[C@H]3CC[C@@]21C", "growth": "77.7%"}
{"smiles": "C[N+](C)(CCOC(c1ccccc1)c1ccccc1)CC(=O)OCc1ccccc1", "growth": "100%"}
{"smiles": "CCNC(=S)n1nc(SC)c(C(=O)OCC)c1N", "growth": "100%"}
{"smiles": "CCOC(=O)CNC", "growth": "97.3%"}
{"smiles": "Fc1cccc(F)c1C#Cc1ccc2cccnc2c1", "growth": "74.6%"}
{"smiles": "COc1ccc(CN2C(=O)C(Cl)=C(Nc3cccc(C(F)(F)F)c3)C2=O)cc1", "growth": "29%"}
{"smiles": "Nc1[nH]n2cc(-c3ccc(F)cc3)nc2c1N=Nc1ccc(S(N)(=O)=O)cc1", "growth": "94.7%"}
{"smiles": "O=C(CN1CCCCCC1)Nc1nc2ccc(NCc3ccc(Cl)cc3)cc2s1", "growth": "95.9%"}
{"smiles": "C=C1CCC2C3(C)COC(c4c(OC)cccc4OC)OC3CCC2(C)C1C/C=C1/C(=O)OCC1O", "note": "(stereo not given)", "growth": "29.4%"}
{"smiles": "Cc1ccc(NC(=O)/C=C/c2ccccc2)c(C(N)=O)c1", "growth": "-25.5% (active)"}
{"smiles": "O=C1CC(c2ccccc2)Cc2nc3ccc(Br)cc3cc21", "note": "(stereo not given)", "growth": "-28.4% (active)"}
{"smiles": "Oc1ccc(N=Nc2nccs2)c(O)c1", "growth": "5.98% (active)"}
{"smiles": "CC(=O)OCCCCCNc1ccccc1", "growth": "76.3%"}
{"smiles": "CS(=O)(=O)Nc1cccc(-c2ccc3ncnc(Nc4cncc(Cl)c4)c3c2)c1", "growth": "35.5%"}
{"smiles": "COc1cc(/C=N/Nc2ccccc2F)cc(OC)c1OC", "growth": "90.1%"}
{"smiles": "CC(=O)CSC(C)=O", "growth": "102%"}
{"smiles": "N#CCc1cccc2ccccc12", "growth": "90.6%"}
{"smiles": "O=C(NCCNc1cc(-c2cn(-c3ccccc3)nc2-c2cccc(O)c2)ccn1)Nc1ccccc1", "growth": "29.9%"}
{"smiles": "CCCCCCCC(=O)SCC/C=C/[C@@H]1CC(=O)NCc2nc(cs2)C2=N[C@@](C)(CS2)C(=O)N[C@@H](C(C)C)C(=O)N1", "growth": "8.7% (active)"}
{"smiles": "Cc1c(Cl)cccc1NC(=O)c1sc2nc3c(cc2c1N)COCC3", "growth": "2.35% (active)"}
{"smiles": "CCCCC1COc2cccc3c2N1C=C/C3=C\\C(=O)N(C)c1ccccc1", "note": "(stereo not given)", "growth": "9.39% (active)"}
{"smiles": "O=C(Oc1ccccc1)c1cc(O)c(O)c(O)c1", "growth": "-5.58% (active)"}
{"smiles": "N#Cc1c(N2CCOCC2)nc2sc3cc(Cl)ccc3n2c1=N", "growth": "107%"}
{"smiles": "CCCCCCCCCCCCCCCC(=O)OCC1OC(n2cnc3c(=S)nc(N)[nH]c32)C(OC(=O)CCCCCCCCCCCCCCC)C1OC(=O)CCCCCCCCCCCCCCC", "note": "(stereo not given)", "growth": "86%"}
